Assay outcomes deposited in PubChem BioAssay by National Center for Advancing Translational Sciences (NCATS).
Hits are enriched below; roughly 9.3% of the tested compounds scored in any of these assays.
FLuc counter: counter-screen for miR-21 project: firefly luciferase inhibitors or activators; Potency, µM (highest dose often 57.5 µM), for inactives: at the top dose activity change, negative = inhibition, actives largely listed as inhibitors; actives 6.9% (n = 360,000); P08659; purified FLuc, Km substrates, luminescence inhibition;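 also: plate controls were vehicle for no effect and reference inhibitor for full effect; nearly all actives have a fitted effect of over 55% in size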
Target sequence (P08659 whole entry, looked up): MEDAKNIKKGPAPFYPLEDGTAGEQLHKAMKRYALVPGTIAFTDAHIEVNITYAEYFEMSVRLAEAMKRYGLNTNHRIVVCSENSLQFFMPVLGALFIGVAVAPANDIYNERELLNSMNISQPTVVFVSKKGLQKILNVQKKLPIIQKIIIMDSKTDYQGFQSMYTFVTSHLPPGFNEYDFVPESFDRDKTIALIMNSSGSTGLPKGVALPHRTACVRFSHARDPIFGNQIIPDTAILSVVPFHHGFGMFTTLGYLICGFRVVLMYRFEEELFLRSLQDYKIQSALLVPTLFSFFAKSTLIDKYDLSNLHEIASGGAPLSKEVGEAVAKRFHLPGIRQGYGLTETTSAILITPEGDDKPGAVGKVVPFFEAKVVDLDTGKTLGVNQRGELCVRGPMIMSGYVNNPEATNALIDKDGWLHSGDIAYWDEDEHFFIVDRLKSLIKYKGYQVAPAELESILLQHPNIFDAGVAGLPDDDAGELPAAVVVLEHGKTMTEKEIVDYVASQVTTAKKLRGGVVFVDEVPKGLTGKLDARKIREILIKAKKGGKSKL
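Purified P. pyralis luciferase, 10 nM final, with Km-level 10 uM D-luciferin and 10 uM ATP in 50 mM Tris acetate pH 7.5, 10 mM Mg acetate, 0.01% Tween-20, 0.05% BSA; 6-point qHTS titration about 60 µM downward; luminescence read.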
ELG1 genotoxic: inducers of genotoxicity in HEK293T ELG1-luciferase cells; AID 504466; actives 1.3% (n = 330,000); Potency, µM (series often up to 46 µM), for the others: at the highest dose activity change, positive = activation, hits mostly activators; HEK293T ELG1-luciferase reporter, luminescence, 16 h; also: % of control where 0% means no effect; nearly all actives have a fitted effect of over 60% in size
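Luminescence read-out: rising ELG1-luciferase signal, reflecting elevated ELG1 protein under genetic stress, flags genotoxic compounds. Cells were treated for 16 hr at 37 °C before ONE-Glo detection.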
NPC1 prom act: activators of NPC1 promoter; Huh7 NPC1 promoter luciferase reporter, 24 h; actives 2.4% (n = 320,000); Potency, µM (top dose mostly 9.22 µM), for inactives: top-dose activation, actives largely listed as activators; also: % of control where 0% means no effect; nearly all actives have a fitted effect of over 60% in size
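Huh7 cells stably carrying NPC1 promoter–luciferase, plated in Opti-MEM with 10% FBS for 2 h, were exposed to compound in DMSO for 24 h at 37 °C; luciferase reagent was added for 10 min and luminescence read.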
SMN2 splice up: increases expression of the SMN2 splice variant; HEK293 SMN2-luciferase splicing reporter, luminescence, 30-36 h; Potency, µM (doses to about 46.1 µM), inactives show at the top dose activity change, positive = activation, hits mostly activators; actives 2.8% (n = 210,000); also: % of control where 0% means no effect; nearly all actives have a fitted effect of over 55% in size
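HEK293 cells carry an SMN2 minigene-luciferase reporter in which exon 7 inclusion puts luciferase in frame. Cells were seeded at 2000 cells/well, attached for 10-12 hours, then exposed to compounds for 30-36 hours at 37C before ONE-Glo luminescence.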
ELG1 DNA repair: inhibitors of ELG1-dependent DNA repair in HEK293T cells | Potency, µM (titrated, usually from 46.1 µM), for the others: at the highest dose activity change, negative = inhibition, hits mostly inhibitors | actives 2.3% (n = 330,000) | HEK293T ELG1-luciferase reporter, luminescence, 16 h; DNA damage induced by 5-fluorouridine; also: % is scaled to controls: 0 for no effect and ±100 for the full control effect; nearly all actives have a fitted effect of over 55% in size
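5-Fluorouridine DNA damage + compound/DMSO, 2,000 cells/well, 16 h, 37 °C/5% CO2. ONE-Glo, 30 min RT, luminescence. Readout = decrease in reporter signal.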
Rab9 promoter act: Rab9 promoter activation | Huh7 Rab9 promoter-luciferase reporter, luminescence, 24 h | Potency, µM (series often up to 9.22 µM), for the others: at the top dose activation, negative = inhibition, hits mostly activators | actives 2.8% (n = 320,000); also: % of control where 0% means no effect; nearly all actives have a fitted effect of over 60% in size
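Huh7 cells stably carrying a Rab9 promoter-luciferase reporter, 1500 cells per well in OP-MEM I with 10% FBS, treated with compound 24 hours at 37C. Luciferase activity read by luminescence after 10 minutes with Amplite reagent.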
The depositor's hits bear a star; [ ] = remark or other dose. Calls follow the shape of the dose curve; as a rule, active = well fitted curve in the direction sought with a large enough effect; inconclusive = small, poorly fitted or top-dose-only effect, or another doubt; inactive = no such curve, though single readings can be large; an effect the other way counts as inactive or inconclusive. Potency is read from the fitted curve at half-maximal effect.

For CCC1CCc2c(sc(NC(=O)c3ccco3)c2C(N)=O)C1 (configuration not stated) the results were FLuc counter 1.35µM*, ELG1 genotoxic inconclusive, NPC1 prom act inconclusive, SMN2 splice up 17.8µM*, ELG1 DNA repair inconclusive and Rab9 promoter act 2.82µM*.
For Cc1nnc(SCC(=O)Nc2ccc3c(c2)OCCO3)s1 the results were FLuc counter inconclusive, ELG1 genotoxic 1.5%, NPC1 prom act 4.7%, SMN2 splice up 1.0%, ELG1 DNA repair 4.7% and Rab9 promoter act -0.1%.
Screening Brc1cccc(-c2nc(-c3ccncc3)no2)c1 returned FLuc counter 7.57µM*, ELG1 genotoxic inconclusive, NPC1 prom act 3.16µM*, SMN2 splice up 27.2%, ELG1 DNA repair inconclusive and Rab9 promoter act 5.01µM*.
`COc1ccc(-c2cc(C(=O)Nc3ccc(S(N)(=O)=O)cc3)c3ccccc3n2)cc1OC` gave FLuc counter -6.3%, ELG1 genotoxic 2.5%, NPC1 prom act 1.6%, ELG1 DNA repair 1.9% and Rab9 promoter act -0.7%.
COc1ccc(Cn2c(SCc3ccc(C(=O)NCc4ccccc4F)cc3)nc3cccnc32)cc1 was read as FLuc counter -19.0% and SMN2 splice up -14.5%.
CCOc1ccc2nc(N3CCC(C(=O)Nc4c(C)cccc4C)CC3)sc2c1 was read as FLuc counter -12.6% and SMN2 splice up -4.1%.
`CCC1SC(=Nc2cccc(C)c2)NC1=O` (configuration not stated) gave FLuc counter -9.1%, ELG1 genotoxic 3.0%, NPC1 prom act 0.1%, ELG1 DNA repair 13.1% and Rab9 promoter act 0.4%.
Screening COc1ccc2c(C)cc(N3CCOCC3)nc2c1 returned FLuc counter inconclusive, ELG1 genotoxic 8.4%, NPC1 prom act 21.3%, SMN2 splice up 12.8%, ELG1 DNA repair inconclusive and Rab9 promoter act 24.1%.
COC(=O)c1cc(S(=O)(=O)N2CCN(c3cccc(C)c3C)CC2)c[nH]1 was read as FLuc counter -0.2%, ELG1 genotoxic -2.2%, NPC1 prom act -9.3%, ELG1 DNA repair -7.4% and Rab9 promoter act 1.7%.
For CCc1ccc(NC(=O)CN(CC(=O)Nc2ccc(CC)cc2)CC(C)O)cc1 (configuration not stated) the results were FLuc counter -4.1%, ELG1 genotoxic -0.8%, NPC1 prom act -6.4%, ELG1 DNA repair inconclusive and Rab9 promoter act -9.3%.
For Cc1cc(C)cc(C(=O)NCC(=O)OCC(=O)NC2CC2)c1 the results were ELG1 genotoxic -1.6% and ELG1 DNA repair inconclusive.
For Cc1nn(Cc2ccc(Cl)c(Cl)c2)c(C)c1NC(=O)c1noc2c1CCCCC2 the results were FLuc counter 2.5%, ELG1 genotoxic 1.8%, NPC1 prom act 17.9%, SMN2 splice up -46.5%, ELG1 DNA repair 1.2% and Rab9 promoter act -0.6%.
For CCC(CC)C(=O)Nc1cccc(-c2cn3cccnc3n2)c1 the results were FLuc counter -7.9%.
`CC(C(=O)Nc1ccc(O)cc1)c1cccc(C(=O)c2ccccc2)c1` (configuration not stated) gave FLuc counter -6.4%, ELG1 genotoxic -5.0%, NPC1 prom act -8.3%, SMN2 splice up -29.6%, ELG1 DNA repair 16.4µM* and Rab9 promoter act -8.2%.
For COc1ccc(OCCSc2nc(N)cc(N)n2)cc1 the results were FLuc counter 21.3µM*, ELG1 genotoxic 0.731µM*, NPC1 prom act 3.98µM*, SMN2 splice up -6.5%, ELG1 DNA repair inconclusive and Rab9 promoter act 3.98µM*.
`CC(C)C1O[C@H](/C=C\c2ccccc2)OCC1(C)C` (some centres not stated) gave SMN2 splice up -10.9%[9.22 µM].
`COc1cccc(-c2ccc(=O)n(CC(=O)Nc3ccc(S(=O)(=O)NCC(C)C)cc3)n2)c1` gave FLuc counter -3.6%, ELG1 genotoxic 0.7%, NPC1 prom act -5.9%, ELG1 DNA repair -3.4% and Rab9 promoter act -0.9%.
Cn1c(SCC(=O)Nc2ccc(N3CCOCC3)cc2)nnc1-c1ccco1 was read as FLuc counter 16.9µM*, ELG1 genotoxic 1.0%, NPC1 prom act -3.5%, ELG1 DNA repair inconclusive and Rab9 promoter act 2.4%.
Screening CCN(C(=O)CSc1nc2ccccc2n1CC(=O)N(C)C1CCCCC1)c1ccccc1 returned FLuc counter -7.9%.
Screening Cc1cccc(N/N=C2/COC(C)(C)CC2=O)c1 returned FLuc counter 8.49µM*, ELG1 genotoxic inconclusive, NPC1 prom act 3.16µM*, SMN2 splice up 17.8µM*, ELG1 DNA repair inconclusive and Rab9 promoter act 3.16µM*.
Screening C#CCNC(=O)C1=C[C@H](C(C)(C)C)C[C@H](OCc2ccc(CO)cc2)O1 returned FLuc counter -0.2%, ELG1 genotoxic 5.9%, NPC1 prom act 1.4%, ELG1 DNA repair 0.2% and Rab9 promoter act -5.5%.
`c1ccc2cc(OCc3nc4ccccc4[nH]3)ccc2c1` gave FLuc counter 1.9µM*, ELG1 genotoxic inconclusive, NPC1 prom act 2.24µM*, SMN2 splice up 2.82µM*, ELG1 DNA repair inconclusive and Rab9 promoter act 2µM*.
N/C(=N\OC(=O)Nc1ccc(Cl)cc1)c1ncc(C(F)(F)F)cc1Cl was read as FLuc counter inconclusive, ELG1 genotoxic inconclusive, NPC1 prom act -2.3%, SMN2 splice up -5.2%, ELG1 DNA repair inconclusive and Rab9 promoter act 1.5%.
`O=C(c1ccccc1)n1ccc(-c2cccs2)n1` gave FLuc counter 6.01µM*, ELG1 genotoxic 0.3%, NPC1 prom act 12.3%, ELG1 DNA repair 6.0% and Rab9 promoter act -0.5%.
Screening CCc1ccc(NC(=S)N2CCN(C)CC2)cc1 returned FLuc counter 6.01µM*, ELG1 genotoxic inconclusive, NPC1 prom act 29.2%, ELG1 DNA repair inconclusive and Rab9 promoter act inconclusive.
`C=CCn1c(N2CCN(c3ccc(OC)cc3)CC2)nc2c1c(=O)n(C)c(=O)n2C` gave FLuc counter -4.4%, ELG1 genotoxic -10.2%, NPC1 prom act 5.1%, SMN2 splice up -54.0%, ELG1 DNA repair 16.4µM* and Rab9 promoter act -2.5%.
Screening CCOC(=O)C1=c2/c(=C/c3ccncc3)c(N)c(C(=O)OC)n2C(=O)C(c2ccncc2)S1 (configuration not stated) returned FLuc counter 0.9%, ELG1 genotoxic -0.4%, NPC1 prom act -1.4%, SMN2 splice up -0.7%, ELG1 DNA repair inconclusive and Rab9 promoter act -2.8%.
